This is a sample that favours compounds with a hit; in the whole collection about 11% have one here.
Tau FP inhib: inhibitors of human tau fibril formation. K18 P301L tau heparin fibrillization, Alexa594 FP, 6 h. Potency, µM (series often up to 57.7 µM), inactives show at the highest dose activity, negative = inhibition, usual class: inhibitors. hit rate 0.39% among 280,000; note: potency is the fitted concentration of half-maximal effect; nearly all actives have a fitted effect of over 55% in size
Target sequence (P10636 561-689 P618L limits assumed): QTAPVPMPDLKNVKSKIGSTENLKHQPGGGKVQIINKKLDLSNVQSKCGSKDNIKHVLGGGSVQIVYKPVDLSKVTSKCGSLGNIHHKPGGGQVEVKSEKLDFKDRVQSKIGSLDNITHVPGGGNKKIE
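K18 P301L tau (15 uM unlabeled/0.24 uM Alexa 594-labeled, final) + compound + heparin 20 uM final; 100 mM NaOAc pH 7; 6 hr 37 C; ThT 30 uM final added, 1 hr RT; FP ex 555/em 632 nm.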
Tau fluor cs: counter-screen for tau fibril formation inhibitors. tau K18 P301L Alexa594 fluorescence, heparin fibrillization. Potency, µM (doses to about 57.7 µM), inactives show at the top dose activity change, negative = decrease. hit rate 0.93% among 280,000. AID 1463; note: potency is the fitted concentration of half-maximal effect; nearly all actives have a fitted effect of over 55% in size
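Human tau K18 P301L (15 uM unlabeled, 0.24 uM Alexa 594-labeled) in 100 mM sodium acetate pH 7 with 20 uM heparin, 6 hr at 37 C. ThT 30 uM added, 1 hr ambient; Alexa 594 FP and total fluorescence read at 555/632 nm.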
Sfp inh: Sfp phosphopantetheinyl transferase inhibition; Q9F4F7; Biochemical Sfp PPTase activity, qHTS; Potency, µM, without a hit: largest response in the series, negative = inhibition, usual class: inhibitors; hit rate 3.5% among 310,000; AID 1490;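 note: the enzyme is Sfp with the accession as filed and its product quenches rhodamine fluorescence; potency is the fitted concentration of half-maximal effect; 0% = enzyme reaction without inhibitor and -100% = no enzyme wells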
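After 15 min at room temperature with compound, 15 nM Sfp received 5 uM rhodamine-CoA plus 12.5 uM BHQ-2-ybbR (50 mM Hepes pH 7.6, 10 mM MgCl2). Rate came from the fluorescence difference over 30 min, ex 525/em 598 nm.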
Tau ThT inhib: inhibitors of human tau fibril formation, thioflavin T binding. P10636. recombinant tau K18 P301L (four-repeat tau fragment), heparin-induced fibrillization, ThT fluorescence. Potency, µM (series often up to 57.4 µM), for the others: top-dose activity, negative = inhibition, most hits filed as inhibitors. hit rate 2.1% among 270,000. AID 1460; note: potency is the fitted concentration of half-maximal effect; nearly all actives have a fitted effect of over 55% in size
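Heparin-induced fibrillization of the P301L-mutant K18 repeat-domain fragment of human tau was followed by ThT binding in quantitative high-throughput format.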
Coupling enz: coupling enzyme interference in Giardia aldolase counter-screen; coupling enzyme system counterscreen, AmpLite Red fluorescence; activity change, negative = inhibition, % at 58.2 µM, hits read low; hit rate 0.67% among 290,000; in the data active = activity change below about -30%
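Compounds tested against the coupling enzymes alone at 57.5 uM final; readout was AmpLite Red fluorescence (525/598 nm) after 20 min at RT.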
G9a inh: blocks human histone lysine methyltransferase G9a. Q96KQ7. G9a H3K9 monomethylation, AlphaScreen, 2 h. Potency, µM (titrated, usually from 102 µM), for inactives: top-dose activity, negative = inhibition, usual class: inhibitors. hit rate 8.8% among 350,000. AID 504332; note: potency is the fitted concentration of half-maximal effect; nearly all actives have a fitted effect of over 75% in size
Target sequence (Q96KQ7 913-1193 limits assumed): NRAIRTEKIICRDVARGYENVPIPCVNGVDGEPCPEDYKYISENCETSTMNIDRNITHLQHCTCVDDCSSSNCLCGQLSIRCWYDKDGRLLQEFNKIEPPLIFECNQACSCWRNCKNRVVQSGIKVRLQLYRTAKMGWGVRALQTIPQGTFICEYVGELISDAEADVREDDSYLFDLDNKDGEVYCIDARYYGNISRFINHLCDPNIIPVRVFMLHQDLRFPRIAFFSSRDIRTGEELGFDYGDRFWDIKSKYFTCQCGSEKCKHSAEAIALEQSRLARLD
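Step 1: enzyme (final 20 nM) with compound, 15 min RT. Step 2: substrate peptide 500 nM and SAM 20 uM, 2 h RT. Step 3: anti-H3K9me1 antibody and AlphaScreen beads, 10 min, then plate read.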
* = called active by the depositor; u = inconclusive; x = not tested or not shown; ! = a repeat was not active; [ ] = dose if it differs, or a comment. Unless noted, calls come from the whole dose curve; as a rule, active = well fitted curve in the direction sought with a large enough effect; inconclusive = small, poorly fitted or top-dose-only effect, or another doubt; inactive = no such curve, though single readings can be large; an effect the other way counts as inactive or inconclusive. Unless noted, % is set by controls: 0 for no effect and ±100 for the full control effect.

SMILES	Tau FP inhib	Tau fluor cs	Sfp inh	Tau ThT inhib	Coupling enz	G9a inh
Nc1nc(-c2ccccc2)c(N=Nc2ccccc2Cl)s1	u	4.5µM*[quencher]	-3%	5µM*	2	10µM*
O=C1CC(N2CCCc3ccccc32)C(=O)N1c1ccccc1 (stereo unspecified)	10%	-1%	9%	-3%	2	40µM*
Cc1ccc(C)c(NCC(=O)NNC(=S)Nc2ccccc2)c1	-3%	-12%	13%	-9%	2	22µM*
Cc1ccc(CN(Cc2cccnc2)C(=O)CN2C(=O)COc3ccccc32)o1	-7%	-6%	28µM*	u	2	u
CN1/C(=C/C=C(C#N)C#N)C=Cc2ccccc21	25µM*	u	4%	u	-3	-11%
CCOC(=O)/C=C(C)\C=C\c1c[nH]c2ccccc12	15%	14µM*[quencher]	13%	u	-4	u
CS(=O)(=O)N1CCN(Cc2ccc([N+](=O)[O-])cc2)CC1	-1%	-4%	2%	-6%	0	3%
CNC(=O)c1c(NC(=O)c2ccco2)sc2c1CCC2	x	x	-10%	x	x	x
Cc1ccc(-n2c(Cc3cccn3C)nnc2SCC(=O)NC2CCCCC2)cc1	-5%	-6%	-4%	-14%	2	-4%[2.33 µM]
COC(=O)/C=C1/SC(=NC(=O)c2ccc(OC)cc2)NC1=O	x	x	-18%	x	x	4%[0.0925 µM]
Nc1nonc1-c1nc2ccccc2n1CC(=O)Nc1cccc(Cl)c1Cl	u	-18%	x	-10%	x	25%[59 µM]
CC(C)c1ccc(NC(=S)Nc2ccc3cn[nH]c3c2)cc1	3%	-25%	10%	u	-13	79µM*
COC(=O)c1ccc(/C=N/Nc2nc(-c3ccc(C)cc3)cs2)cc1	11%	-21%	-27%	u	2	79µM*
O=C1CCC(C(=O)OCC(=O)N2N=C3/C(=C/c4ccccc4)CCCC3C2c2ccccc2)N1 (stereo unspecified)	6%	-7%	-24%	u	0	56µM*
O=C1CC(c2ccco2)Cc2nc(N3CCc4ccccc4C3)ncc21 (stereo unspecified)	-3%	-14%	25µM*	u	-3	45µM*
COc1ccccc1NC(=O)C1CCCN(c2ncnc3onc(-c4ccc(F)cc4)c23)C1 (stereo unspecified)	-3%	-12%	x	-2%	x	0%[59 µM]
Cc1occc1C(=O)NCc1ccccc1	-2%	-10%	-4%	-14%	x	10%[0.0925 µM]
O=C(Nc1ccc2c(c1)CCC2)c1cc(S(=O)(=O)Nc2ccc(F)cc2)c(Cl)cc1Cl	5%	3%	14%	3%	-11	10µM*
O=C(Nc1nncs1)c1cc(-c2ccncc2)nc2ccc(Cl)cc12	x	x	2%	x	x	50µM*
COc1ccc(NC(=O)CCCn2cnc3ccccc3c2=O)c(OC)c1	x	x	4%	x	1	-2%
O=C(NN=C1C2CC3CC1CC(Cl)(C3)C2)c1ccccn1	-4%	-6%	7.9µM*	-14%	-1	-7%
O=[N+]([O-])c1ccccc1S(=O)(=O)NC1CCCCCCC1	x	x	18%	x	1	x
Cc1ccc(NC(=S)c2ccncc2)c(C)c1	x	x	19%	x	0	79µM*
Cc1ccc(OCC(=O)N/N=C/C=C/c2ccco2)cc1C	-2%	-23%	45µM*	u	-4	40µM*
CCOC(=O)NNc1ccccc1	-6%	-11%	10%	-10%	-3	x
SMILES	Tau FP inhib	Tau fluor cs	Sfp inh	Tau ThT inhib	Coupling enz	G9a inh
COc1ccc(OC)c(CNC(=O)c2ccc3nc(C(C)C)oc3c2)c1	3%	-1%	x	2%	x	4%[59 µM]
Cc1ccccc1Nc1nnc(SCC(=O)N(C)C2CCS(=O)(=O)C2)s1 (stereo unspecified)	1%	0%	9%	1%	3	32µM*
N#C/C(=C(/O)c1cccs1)c1nnc2n1CCCCC2	1%	-1%	u	2%	2	u
CC12CCC(C(=O)NCc3ccc4c(c3)OCO4)(C(=O)C1=O)C2(C)C (stereo unspecified)	1%	-10%	11%	-12%	0	45µM*
COc1cc(/C=C2\SC(=S)N(Nc3ccccc3)C2=O)ccc1O	11%	28µM*[quencher]	u	11µM*	4	u
CCOc1ccc(C(=O)C(C)OC(=O)Cn2[nH]c(=O)c3ccccc3c2=O)cc1 (stereo unspecified)	x	x	6%	x	x	x
CCN1CCN(CCCNC(=O)c2ccc3c(c2)NC(=O)/C(=C\c2cccc(C)c2)S3)CC1	x	x	35µM*	x	x	35µM*
O=C(Nc1ccc(N2CCOCC2)cc1)C1=NN(c2ccccc2)C(=O)CC1	x	x	x	x	x	45µM*
Cn1c(=O)n(C)c2cc(NS(=O)(=O)c3ccccc3)c(NCc3ccccc3)cc21	-9%	-28%	x	u	x	11µM*
CC(=O)c1cccc(NC(=O)Nc2csc3c2CCCC3)c1	u	11µM*[quencher]	-3%	u	-5	u
COC(=O)c1ccc(OCC(O)CN2CCN(C(=O)c3ccco3)CC2)c(OC)c1 (stereo unspecified)	x	x	15%	x	1	10%
COc1ccc2c(CNCCc3cccs3)c(C(=O)O)n(Cc3ccc(F)cc3Cl)c2c1	-4%	-22%	x	u	x	-41%[59 µM]
CCOc1ccc(N2C(=O)c3cccnc3C2Nc2ccc(C)c(C)c2)cc1 (stereo unspecified)	-9%	-25%	11%	-12%	1	89µM*
Cc1cc2nc(-c3ccco3)cc(C(F)(F)F)n2n1	-4%	2%	-9%	3%	-4	-6%[59 µM]
CCN1CCN(c2cc(C)c3cc(NC(=S)N4CCCC4)ccc3n2)CC1	1%	-3%	17%	-13%	1	u
COc1ccc(OC)c(NC(=O)NCCN2CCN(c3ccccc3)CC2)c1	x	x	1%	x	1	u
C=CCC1(O)C=CCC2C3C4C(OC(C)(C)C)C2C1C34 (stereo unspecified)	-8%[11.6 µM]	-3%[11.6 µM]	4%	3%[11.5 µM]	-4	x
Cc1cccn2c(=O)c(/C=C(\C#N)S(=O)(=O)c3ccccc3)c(N3CCN(C)CC3)nc12	-4%	-14%	2%	-16%	1	u
CCOc1ccccc1NC(=O)Cn1c(=O)n(-c2ccc(C)cc2)c(=O)c2c1cnn2C	-13%	-7%	x	-1%	x	-5%[59 µM]
COc1ccc(C2=C(Nc3ccc(C)cc3)c3ccccc3C2=O)cc1	5%	-23%	5%	-13%	-4	10%[59 µM]
COc1cccc(CN=CC2=C(O)CC(C)(C)CC2=O)c1OC	-5%	9%	11%	10%	0	-11%[59 µM]

Source: PubChem BioAssay
